# The supplement of paper PMC10681739
# ± gives the standard deviation of the averaged measurements. In all, about 4,100 sequences were measured (“arbitrary fluorescence units”: median about 780, highest 2% from about 22,000 on). The full list was thinned out, with the highest values kept by preference.
# Target: T1, ETS1 (UniProt P14921)
# T1 sequence: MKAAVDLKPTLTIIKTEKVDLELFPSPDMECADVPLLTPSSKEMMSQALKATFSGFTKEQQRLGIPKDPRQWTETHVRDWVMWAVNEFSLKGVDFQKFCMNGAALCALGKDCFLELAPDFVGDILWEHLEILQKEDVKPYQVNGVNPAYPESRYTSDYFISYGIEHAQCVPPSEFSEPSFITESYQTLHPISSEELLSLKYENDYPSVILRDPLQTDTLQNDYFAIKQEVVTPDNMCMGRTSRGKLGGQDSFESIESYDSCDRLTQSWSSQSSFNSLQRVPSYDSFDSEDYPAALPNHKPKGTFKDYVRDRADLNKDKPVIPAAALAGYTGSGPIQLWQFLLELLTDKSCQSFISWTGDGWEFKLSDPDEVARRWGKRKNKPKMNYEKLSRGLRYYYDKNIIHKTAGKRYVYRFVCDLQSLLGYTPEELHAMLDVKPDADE
# Test: ETS1 binding intensity (PBM fluorescence), ETS1 alone (arbitrary fluorescence units); higher = stronger binding
# Settings: ETS1 concentration 1 nM; RUNX1 concentration 0 nM
# Description: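 gcPBM on 36-bp genomic-derived probes (partner site mutated) containing one ETS1 site and no RUNX1 site. Recombinant human ETS1 (1 nM) was incubated alone or with RUNX1 (25 nM) and detected by anti-ETS1 antibody fluorescence. Values are medians over 4 replicate spots (not normalised). The probes sit in constant array flanks that are not printed.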
row,Sequence,ETS1 binding intensity
1,CGGGCACGTCCTACGGCAGCAACGTCCGCCGCGCCG,540
2,GCCCACTTCCTGCCGTAAGAGAAATCCACTAACACA,33800
3,GAAGGGAGGAAGCCTGAGAACTGTTGTCTCCTGAAG,424
4,TCCAGCGCCGCTGGGCCAACGAGAGCGCTTCCGGCC,1740
5,ACAGAGGTGCTACCCCAAGGACCGGAAGCAGAGACC,3940
6,CTTACTATATTAACGCCGGTACACATCCGCCCGACA,1800
7,CTCCGCGCAGCCCCAGAGACCCTTGGGAAGTGTGGT,320
8,GTCGGAAGTGGCCGTGAGCCCAAGCCGAGGTCCCGG,1130
9,AGCACTTCCGTTTGGGCAGGGCTGAGGGCCGGAGGG,16800
10,CTCCCACATCCGAAGCGGCGCAACTCACAACAGCCT,1140
11,ACGCGCGCGGGGGAGGTGGCTTCTTCCGGCCGGGCC,1860
12,CGGGTTAAACAGCAGCCGCGCCCACACTTCCGGGGT,2120
13,CCAGGAGGGATGGGGAAGTTCACCAGACACTCCATG,444
14,GACCACTTCCTTTCTGTGTTTTGGGGTTTCACAACT,11900
15,TTGGCCTGGGCTCTGGGCCACTTCCTGTGCTCTCCA,5490
16,TTCGCTCCCTGAATCGCGTCGCTTCCTGAGCCGCGC,454
17,GCCGCTGGGTAGGCGGAAGTAGCCGCTGGCATGGCA,2800
18,CGCCCCGGCAGCCGCCCACGTCCGGGGGCCAGGCCT,802
19,CCTGCCTTCCGTCTTCCAGGCAGAACGACAGAGAGG,1710
20,TCGGGCTGCCGAAGAGCAGCTATTTCCTGTCTGCAC,5010
21,CTGACTTGTTGTAGTCTCTGCCACTTCCTGAGGTGT,668

row,Sequence,ETS1 binding intensity
1,GCCACCTTACGACAGCTGTACAGAGCTTCCTTTAGC,390
2,CCGACCCCAGCTTCCCGGGGTTGAGGCCCTGCCTCC,462
3,CCATTCCTACGGCCTTCATTGCTGCATCCGGTGGAG,2480
4,TCCTGGCTGCCCCCAAGGCCAGGAAGAGCGAAAACA,434
5,TCCCCACACTTCCGGCCCCGCGCGCACAGCCGCACC,25400
6,CAGGGATTCCGGCTGAGTGCGGCCCCCTCAGCCTCC,606
7,CTCGTGTTTTGTAGCTGTGTTCTGTCCGGTCAGTTG,502 ± 32
8,AGGACCGGAAGTGCCCGAGGGCGGCCGGAGAACGGT,45500
9,CCGTACTTCCGCTTTACTCAGATTTTGGACCTCGGG,30200
10,GTGGGGCGGGCTTCCGGCGCTCCCACCGTGAGCCGA,8140
11,GAGAAAGCAGCGCCCCAGCGCGCCTTCCGCCACGCC,328
12,CCTTTGGGGTAGCAGTGGCCCCGCGCGGAGGAAGTT,303
13,CGTCCCCGAAAAGCCGCGGCAGAAACTTCCGGCGGT,3130
14,GCCGCCGTAGATTCGACACAAAACCCGGAAGGACCC,530
15,GGGACTGCAGTCCCGGGGAGCGCACCGGAAGTTCTC,4610
16,TTTCTGACTTCCTGTGTGCTTCAGAAACCCCAATGA,25100
17,CAGCCGACTTCCGGGGTGGGGCTTGCTGCCGCTGAG,19300
18,GCAGAGAGGAAGTGTGGGGGTGGAGGAGGCCGAAGA,1840
19,CTTACGGCCTCGCGCCATGGGCAGTATCCGCCGCCA,328
20,GGCGGGAGAGGAAGCCGGGCGGCCGAAGCTGCCTGT,811
21,ATGGAAAGGAAGTCGGTGGGAATCCGCCTCAGCGGT,1590

row,Sequence,ETS1 binding intensity
1,ACACCGTGCTTTTCGGTTCCCGGAAGTCCTTCAGGC,1560
2,AACATCCGGTTCCCGGTTCTGCCCCCTACCCCAGCT,49100
3,CGGGACTTCCTGTCTTCCCTGTCGCGGAGCTCTGAA,27000
4,CGTTTCCTGTCTGGGACTGCGCCCACGCGATCACGT,38800
5,TGTGTAATCCCCACGACAACCTAGGAAGTGGGAAAA,410
6,GGTCTCTGCTTCCGGTCCTTGGGGTAGCACCTCTGT,32000
7,CTCTGGGAGGCCGCCGCTTTCCACCGGAAAGAGGGT,555
8,TTGTGGACGCGGATTTGGGGGCGGGTATCCGGGCCT,564
9,TAGGTCACCTCCGCGACACAGCAACGGAAGTAGGGT,1110
10,AAGCTTCCTGGCCCTTTAAAAATGGAGGTTCCGCAC,4840
11,GAAGTCACATCCTGTCTGTTGGGGCAGGGCACAGAG,23500
12,TGCGCCGGAAGTGCATGAGCTGCCGATGAGGTGCTT,8970
13,TACCTACAGGAAATGAGACACACCTCAGGCCGATCC,5550
14,CACTTCCTGTCAAAGCCAGTTCCTTAGCCGCTTAGG,45000
15,CTTCTACTTCCTGCCCCGCCCCCAGCTGTGCTCACA,17900
16,ACAAAGTCAGTGGCAATGTGGAACGTCCGCCAAGAG,384
17,GCGGAGCTTGTAGGCCAGGAGGACTTCCGGGTGGGT,2220
18,TACGCACACGCTTCGGGATCCTTCCGCTCCGGGTTA,644
19,GAGCCTGTTGCTTCCGGTTCAGAGCCCACGTGCTGG,22200
20,AGTTGCTAAGGAAATGACTGCCTGCAGCGCCTGGCC,610
21,AACCTCCGACTTCCGGCCGCGCAGCGGAGGGCTGAG,32100
